Assay outcomes (PubChem BioAssay)
A selection: hits, their analogues and other compounds. The true share with any hit is near 1.8%.
LYPLA2 counter = counter-screen for PME1 inhibitors: inhibitors of human LYPLA2; actives 0.38% (n = 320,000); recombinant LYPLA2, FP-Rh probe fluorescence polarization; inhibition, % at 5.9 µM;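 active = inhibition above the screen-wide mean plus 3 SD, limit set per campaign, cut at about 26% in these data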
LYPLA1 inh = blocks human lysophospholipase 1, a PME1 counter-screen. AID 2174. O75608. recombinant LYPLA1, FP-Rh probe fluorescence polarization. actives 0.16% (n = 320,000). inhibition, % at 5.9 µM;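 active = inhibition above the mean of all tested compounds plus 3 SD, set per campaign, cut at about 14% in these data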;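 note: inhibitors block serine hydrolase probe labeling of LYPLA1 so polarization falls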
Target sequence (O75608 whole entry, looked up): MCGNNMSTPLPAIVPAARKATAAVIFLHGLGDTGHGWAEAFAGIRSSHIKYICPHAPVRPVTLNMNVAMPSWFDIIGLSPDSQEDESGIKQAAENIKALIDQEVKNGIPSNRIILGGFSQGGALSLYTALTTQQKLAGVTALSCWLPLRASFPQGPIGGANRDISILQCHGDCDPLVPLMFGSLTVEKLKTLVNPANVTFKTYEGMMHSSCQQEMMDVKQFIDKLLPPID
PME-1 inh = blocks human protein phosphatase methylesterase 1; Q9Y570; recombinant PME-1, FP-Rh probe fluorescence polarization; inhibition, % at 5.9 µM; actives 0.53% (n = 320,000); AID 2130;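 active = inhibition above the campaign mean of all compounds plus 3 SD, cut at about 26% in these data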;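 note: competitive labeling of PME-1 active site by serine hydrolase directed probe; inhibitors block probe labeling so polarization falls and inhibition rises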
Target sequence (Q9Y570 whole entry, looked up): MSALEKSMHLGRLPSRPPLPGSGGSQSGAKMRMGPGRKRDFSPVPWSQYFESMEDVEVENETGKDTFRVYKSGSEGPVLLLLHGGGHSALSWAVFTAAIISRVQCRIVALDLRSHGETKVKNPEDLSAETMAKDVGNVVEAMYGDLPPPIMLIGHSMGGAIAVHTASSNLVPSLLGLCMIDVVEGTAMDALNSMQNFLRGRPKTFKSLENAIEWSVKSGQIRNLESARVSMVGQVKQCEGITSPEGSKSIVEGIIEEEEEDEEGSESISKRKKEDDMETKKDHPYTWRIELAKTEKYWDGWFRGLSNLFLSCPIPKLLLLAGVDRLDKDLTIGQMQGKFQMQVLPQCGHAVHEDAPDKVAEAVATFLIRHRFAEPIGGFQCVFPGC
Fam108B counter = Fam108B inhibition, counter-screen for RBBP9 inhibitors. actives 0.33% (n = 300,000). recombinant Fam108B, FP-Rh probe fluorescence polarization. inhibition, % at 9.51 µM;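 active = inhibition above the screen mean inhibition plus 3 SD, computed separately per campaign, cut at about 18% in these data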;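 note: inhibitors lower polarization as less probe binds the enzyme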
PAD4 inh = inhibitors of human PAD4 | inhibition, % at 6.36 µM | actives 0.41% (n = 330,000) | AID 485272 | recombinant PAD4, RCA probe fluorescence polarization | Q9UM07;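 active = percent inhibition above a cutoff equal to the mean of all tested compounds plus 3 SD, cut at about 15% in these data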
GSTO1 inh = blocks human GSTO1 in RBBP9 counter-screen | P78417 | AID 1974 | inhibition, % at 5.96 µM | actives 1.1% (n = 300,000) | recombinant GSTO1, activity-based probe fluorescence polarization;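 active = inhibition above the campaign mean inhibition plus 3 SD, cut at about 35% in these data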
PAD4 confirm = PAD4 (human) inhibition, confirmed; actives 28% (n = 1,200); shares compounds with PAD4 inh; AID 488796; recombinant PAD4, RCA probe fluorescence polarization; inhibition, % at 6.36 µM;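 active = mean inhibition across replicates above the hit cutoff set by the earlier primary screen, cut at about 15% in these data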;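 note: inhibitors block active-site labeling by the probe so polarization falls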
A number is an active result; . = inactive; / = not tested or not shown.

SMILES | LYPLA2 counter | LYPLA1 inh | PME-1 inh | Fam108B counter | PAD4 inh | GSTO1 inh | PAD4 confirm
COc1ccc(OC)c(C2C(C#N)=C(N)Oc3c2c(C)nn3-c2ccc(C)cc2)c1 (stereo unspecified) | . | . | . | . | 54.1 | 34.8 | .
Cc1ccccc1NC(=O)Nc1ccccc1C(=O)NCc1ccccc1 | . | . | . | . | . | . | /
COc1ccccc1N1CCN(C(=O)c2cc3c(s2)CCC3)CC1 | . | . | . | . | . | . | /
c1ccc(CCn2c3ccccc3c3nnc(SCc4ccc5nonc5c4)nc32)cc1 | . | . | . | . | 50.4 | . | .
O=C(NC1CCc2ccccc21)c1cc(COc2ccc(F)cc2Cl)on1 (stereo unspecified) | . | . | . | . | . | . | /
CC(C)C(C(=O)NC1CCCC1)N(CC1CCCO1)C(=O)CNS(=O)(=O)c1ccccc1 (stereo unspecified) | . | . | . | . | 26.5 | . | .
COC(=O)c1cc(NC(=O)CC2C(=O)NCCN2C(=O)c2ccccc2)cc(C(=O)OC)c1 (stereo unspecified) | . | . | . | . | 16.1 | . | .
COc1ccc(C2CC(c3cccs3)=Nc3ccccc3S2)cc1 (stereo unspecified) | . | . | . | . | 21 | . | .
COCCOC(=O)c1c(C)n(C)c2ccc(OC(=O)c3c(OC)cccc3OC)cc12 | . | . | . | . | 29.2 | . | 22.6
NNC(=O)c1snnc1-c1ccccc1 | . | . | . | . | 40 | . | .
Cc1c(CN(C)C)c2c(n1C)C(=O)c1ccc(Br)cc1-2 | . | . | . | . | . | . | /
O=C(COC(=O)c1ccc([N+](=O)[O-])s1)c1ccc[nH]1 | / | / | / | / | 25.2 | / | .
COc1ccc(CC(=O)OCC(=O)NC2CCCCC2)cc1OC | / | / | / | / | . | / | /
COC(=O)C1=C(C)N(CCc2ccc(OC)c(OC)c2)C(=O)/C1=C\c1ccc(O)cc1 | . | . | . | . | . | . | /
O=C1c2cccc3cccc(c23)C(=O)N1CCN1CCN(CC(O)COc2ccc3ccccc3c2)CC1 (stereo unspecified) | . | . | . | . | . | . | /
Cc1cc(C)c(S(=O)(=O)Nc2ccc(Cl)cn2)c(C)c1 | . | . | . | . | 21.4 | . | .
Cc1cc2cc(CNC(=O)COc3ccccc3)ccc2n1C | . | . | . | . | 33 | . | .
Cc1cc(SCC(=O)Nc2c(C)n(C)n(-c3ccccc3)c2=O)nc2ccccc12 | . | . | . | . | . | . | /
O=[N+]([O-])c1c(N2CCN(CCO)CC2)nc2ccccn12 | . | . | . | . | . | . | /
COc1ccc(-c2cc(C(=O)NCCN3CCOCC3)c3ccccc3n2)c(OC)c1 | . | . | . | . | 17.0 | . | .
Cc1cc(C)c(C)c(S(=O)(=O)N2CCC(C(=O)OCC(=O)NC3CCS(=O)(=O)C3)CC2)c1C (stereo unspecified) | / | / | / | / | . | / | /
Cc1ccc(S(=O)(=O)N2CCCCC2)cc1C(=O)Nc1ccc(S(=O)(=O)Nc2ncccn2)cc1 | . | . | . | . | . | . | /
CC1(c2ccc([N+](=O)[O-])cc2)Nc2ccccc2S1 (stereo unspecified) | . | . | . | . | 17.1 | . | .
O=C(O)CSCC(=O)Nc1ccc(-c2nc3ccccc3s2)cc1 | . | . | . | . | 30.4 | . | 31.4
Cc1ccc(OCCCC(=O)NC2CCCCC2)cc1 | . | . | . | . | . | . | /
SMILES | LYPLA2 counter | LYPLA1 inh | PME-1 inh | Fam108B counter | PAD4 inh | GSTO1 inh | PAD4 confirm
C=CCN1C(=O)CS/C1=N\S(=O)(=O)c1ccc(Cl)cc1 | . | . | . | . | . | . | /
NCc1cccc(CNc2ccc([N+](=O)[O-])cc2C(N)=O)c1 | . | . | . | . | . | . | /
Fc1ccc(C2CC(c3ccco3)=Nc3ccccc3S2)cc1 (stereo unspecified) | . | . | . | . | 15.2 | . | .
Cc1cc(C)c(NC(=O)COC(=O)c2ccc([N+](=O)[O-])s2)c(C)c1 | . | . | . | . | . | . | /
N#C/C(=C\c1cccnc1)C(=O)Nc1ccc(O)cc1F | . | . | . | . | 17.9 | . | .
c1ccc(Nc2ccccc2Nc2ccccn2)nc1 | . | . | . | . | 29.5 | . | .
Cc1cc(C)c2nc(NC(=O)c3ccc4c(=O)n5c(nc4c3)CCCCC5)sc2c1 | . | . | . | . | 36 | . | 28
O=C(Nc1ccc(OC(F)(F)C(F)F)c(NC(=O)c2cccc(F)c2)c1)c1cccc(F)c1 | . | . | . | . | . | . | /
Clc1ccc(-n2nnnc2Sc2ncnc3sccc23)cc1 | . | . | . | . | 20.6 | . | 21.0
CC(C)(C)c1ccc(C(=O)N2CCN(c3ncccn3)CC2)cc1 | . | . | . | . | . | . | /
O=c1oc2ccccc2n1CSC1=NCCS1 | . | . | . | . | 17 | . | .
COc1cc(/C=N/N2CCN(Cc3ccc(Cl)cc3)CC2)ccc1OC(C)=O | . | . | . | . | . | . | /
O=C(COc1ccccc1F)N1CCN(S(=O)(=O)/C=C/c2ccccc2)CC1 | . | . | . | . | 55.9 | . | .
CC(C)C(=O)Nc1ccc(Oc2ccc3c(c2)C(=O)NC3=O)cc1 | . | . | . | . | . | . | /
Cc1ccc(S(=O)(=O)N2CCCC2=O)c(C)c1N(C)S(C)(=O)=O | . | . | . | . | 15.7 | . | .
COCCn1c(=NC(=O)CN2C(=O)CCC2=O)sc2cc(S(N)(=O)=O)ccc21 | . | . | . | . | . | . | /
Cc1sc2ncnc(Sc3nnnn3-c3ccccc3)c2c1C | . | . | . | . | 27.9 | . | 16.6
CCc1nnc(N/N=C/c2ccccc2F)n1N | . | . | . | . | 43 | . | .
CC1CCN(C(=O)c2nc[nH]c2C(=O)N2CCC(C)CC2)CC1 | . | . | . | / | . | / | /
c1ccc2c(c1)Cn1nnnc1-2 | . | . | . | . | 33.0 | . | .
Cc1ccc(CN2CCN(Cc3cn[nH]c3C3CCCCC3)CC2CCO)cc1 (stereo unspecified) | . | . | . | . | . | . | /
COc1cc2c(cc1NC(=O)c1ccncc1)oc1ccccc12 | . | . | . | . | . | . | /
Cc1cc2cc(CN3C(=O)c4ccccc4C3=O)ccc2n1C | . | . | . | . | 16 | . | .
O=C(CSc1ccccn1)Nc1nonc1[N+](=O)[O-] | . | . | . | . | 18.6 | . | .
CC(C)=C1C(=O)NN(c2cccc(Cl)c2)C1=O | . | . | . | . | . | . | /
